High-throughput results deposited in PubChem BioAssay by National Center for Advancing Translational Sciences (NCATS).
This excerpt belongs to a sample that is enriched for hits.
nsP2pro inh: blocks chikungunya virus nsP2 protease peptide cleavage | 31,000 tested, 1.1% active | FRET peptide cleavage, nsP2pro, fluorescence 1 h | Potency, µM (highest dose often 24.9 µM), for the others: at the highest dose activity change, negative = inhibition, hits mostly inhibitors | Q8JUX6; also: nearly all actives have a fitted effect of over 60% in size
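FRET cleavage of 2.5 uM peptide 2 by 150 nM CHIKV protease domain at pH 8.0 (Tris, Tween 20). Compounds at 7 concentrations (up to 25 uM) preincubated 15 min. Fluorescence read after 1 h at room temperature.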
nsP2 cell sec: inhibits CHIKV nsP2 protease in cells; cell-based CHIKV nsP2 protease reporter assay; Potency, µM (titrated, usually from 51.1 µM), for the others: top-dose activity change, negative = inhibition, usual class: inhibitors; shares compounds with nsP2pro inh; 450 tested, 10% active; also: nearly all actives have a fitted effect of over 70% in size
CHIKV NSP2 FL: selectivity test for CHIKV nsP2 protease inhibitors: full-length NSP2 | Full-length CHIKV NSP2 protease enzymatic counterscreen | 410 tested, 39% active | Potency, µM (top dose mostly 50.7 µM), inactives show top-dose activity change, negative = inhibition, usual class: inhibitors | shares compounds with nsP2pro inh; also: nearly all actives have a fitted effect of over 65% in size
Furin counter: human furin inhibition, counterscreen for nsP2pro inhibitors. Potency, µM (highest dose often 50.6 µM), for inactives: at the top dose activity change, negative = inhibition, hits mostly inhibitors. 410 tested, 6% active. Recombinant human furin enzymatic counterscreen, fluorogenic substrate. shares compounds with nsP2pro inh
nsP2 NS23 pep: selectivity test for CHIKV nsP2 protease inhibitors: endogenous NS2/3 peptide | shares compounds with nsP2pro inh | Purified CHIKV nsP2 protease, endogenous NS2/3 peptide cleavage | Potency, µM (titrated, usually from 51 µM), for inactives: at the top dose activity change, negative = inhibition, most hits filed as inhibitors | 410 tested, 34% active; also: nearly all actives have a fitted effect of over 55% in size
Papain counter: inhibits papain in a CHIKV nsP2 protease selectivity counterscreen | Potency, µM (titrated, usually from 51 µM), for the others: top-dose activity change, negative = inhibition, usual class: inhibitors | 410 tested, 5% active | AID 1964104 | shares compounds with nsP2pro inh | purified papain protease activity, enzymatic inhibition
Target sequence (P00784 whole entry, looked up): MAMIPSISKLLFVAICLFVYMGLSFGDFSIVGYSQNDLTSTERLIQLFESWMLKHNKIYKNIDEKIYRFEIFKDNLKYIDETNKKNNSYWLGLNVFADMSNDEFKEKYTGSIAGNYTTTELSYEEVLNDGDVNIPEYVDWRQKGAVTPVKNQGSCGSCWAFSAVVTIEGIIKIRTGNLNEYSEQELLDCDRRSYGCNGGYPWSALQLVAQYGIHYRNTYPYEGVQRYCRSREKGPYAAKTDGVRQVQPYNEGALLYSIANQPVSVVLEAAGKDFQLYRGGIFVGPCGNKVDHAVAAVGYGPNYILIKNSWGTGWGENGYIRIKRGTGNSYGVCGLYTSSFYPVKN
nsP2pro conf qHTS: confirmation of CHIKV nsP2 protease inhibitors | CHIKV nsP2 protease enzymatic activity, qHTS | shares compounds with nsP2pro inh | Potency, µM (highest dose often 25.5 µM), for the others: at the highest dose activity change, negative = inhibition, most hits filed as inhibitors | 410 tested, 43% active; also: nearly all actives have a fitted effect of over 75% in size
HCV NS3 counter: HCV NS3/4A protease inhibition, counterscreen | shares compounds with nsP2pro inh | HCV NS3/4A protease biochemical counterscreen | Potency, µM (highest dose often 50.9 µM), hits mostly inhibitors | 410 tested, 20% active | AID 1964106; also: nearly all actives have a fitted effect of over 55% in size
* = called active by the depositor; i = inactive; ? = inconclusive; . = no result shown; ! = not confirmed by another sample; [ ] = another dose, or the depositor's remark. Calls follow the shape of the full dose curve. % is scaled to controls: 0 for no effect and ±100 for the full control effect; potency is read from the fitted curve at half-maximal effect.

SMILES	nsP2pro inh	others
O=C1Nc2ccccc2C12CN(Cc1ccc(C(F)(F)F)cc1)C2	-5.6%
CS(=O)(=O)NCCc1ccc(CC2CCN(C(=O)c3cnccn3)CC2)cc1	i
COc1cc(C(=O)O)ccc1NC(=O)[C@@H]1N[C@@H](CC(C)(C)C)[C@](C#N)(c2ccc(Cl)cc2F)[C@H]1c1cccc(Cl)c1F	-19.9%
c1ccc2c(Nc3ccn[nH]3)nc(-c3ccncc3)nc2c1	1.8%
C#CCCC(=O)Nc1sc2c(c1-c1nc3ccccc3s1)CCNC2	1.0%
C=C1CC[C@@H](O)[C@]2(C)CC[C@H]3C(=C)C(=O)O[C@@H]3[C@@H]12	12.4%
Cc1cccc(-c2noc([C@@H]3Cc4nc[nH]c4CN3C(=O)c3ccc(-c4ccccc4)cc3)n2)c1	i
Cc1nnc2n1C(C)CN(C(=O)CCn1cnc3ccccc3c1=O)C2 (stereo not given)	i
COc1cccc(CN2CCOCCNC(=O)CC2)c1	-11.6%
C=CC1(C)CC(=O)C2(O)C(C)(O1)C(OC(C)=O)C(OC(=O)CCN(C)C)C1C(C)(C)CCC(O)C12C (stereo not given)	9.1%
O=C(C[C@@H]1O[C@H](CNC(=O)C2CC2)[C@@H](O)[C@H]1O)Nc1ccccc1	-4.4%[39.2 µM]
Cn1nnnc1Sc1ncnc2scc(-c3cccc(N)c3)c12	1.78µM*	nsP2 cell sec=20.6µM*;CHIKV NSP2 FL=-9.8%;Furin counter=-4.1%;nsP2 NS23 pep=-14.3%;Papain counter=-6.4%;nsP2pro conf qHTS=17.5%;HCV NS3 counter=i
O=C(C(NS(=O)(=O)c1ccc2[nH]c(=O)ccc2c1)c1cccc(C(F)(F)F)c1)N(Cc1ccco1)Cc1cccs1 (stereo not given)	7.94µM*	nsP2 cell sec=142.1%;CHIKV NSP2 FL=?;Furin counter=-0.6%;nsP2 NS23 pep=-21.5%;Papain counter=-19.2%;nsP2pro conf qHTS=-19.8%;HCV NS3 counter=i
CN1CCN(c2ccc(Nc3cc(-c4cccc(-n5ccc6cc(C7CC7)cc(F)c6c5=O)c4CO)cn(C)c3=O)nc2)CC1	?	nsP2 cell sec=141.2%;CHIKV NSP2 FL=47.4%;Furin counter=-17.9%;nsP2 NS23 pep=i;Papain counter=?;nsP2pro conf qHTS=125.0%;HCV NS3 counter=i
Cc1ccccc1C(C(=O)NC1CCCCC1)N(C(=O)Cn1cnc2ccccc21)c1cccc(F)c1 (stereo not given)	-3.5%
CC(C)=CCC/C(C)=C/CC/C(C)=C/COC1OC(COC2OCC(OC3OCC(O)C(O)C3O)C(O)C2O)C(O)C(OC2OC(C)C(OC3OC(C)C(OC4OCC(OC5OC(C)C(O)C(O)C5O)C(O)C4O)C(O)C3O)C(O)C2O)C1O (stereo not given)	-4.2%[5.1 µM]
COC(=O)c1ccc(N2CCN(S(=O)(=O)c3ccc4c(c3)CC(=O)N4)CC2)cc1	i
CCOC(=O)c1c(C)[nH]c(CCC(=O)Nc2ccccc2C(F)(F)F)c1C	-24.2%
Cc1ccc(C(=O)OCc2ccc([C@@H](CN)C(=O)Nc3ccc4cnccc4c3)cc2)c(C)c1	105.1%[10 µM]
Cc1ccc(-c2ccccc2CN2CCN(C(=O)Nc3ccccc3)CC2)cc1Cl	-0.9%
O=C(Nc1ccccc1)N1CCC(OCc2noc(C3CCCO3)n2)CC1 (stereo not given)	i
O=C(Nc1ccc(Br)cc1)Nc1nnc(-c2ccncc2)s1	-7.5%
COc1ccc(-c2ccc3nc(-c4ccc(C)c(F)c4)oc3c2)c(OC)c1OC	0.4%
Cc1cc(Nc2ncnc3ccc(-c4ccc(CNCCS(C)(=O)=O)o4)cc23)ccc1Oc1ccn2ncnc2c1	1.24µM*	nsP2 cell sec=-12.8%;CHIKV NSP2 FL=4.11µM*;Furin counter=-12.6%;nsP2 NS23 pep=?;Papain counter=?;nsP2pro conf qHTS=4.49µM*;HCV NS3 counter=?
CCC(C)C(=O)OC1CCC=C2C=CC(C)C(CCC3CC(O)CC(=O)O3)C21 (stereo not given)	?	nsP2 cell sec=37.3%;CHIKV NSP2 FL=7.4%;Furin counter=-5.4%;nsP2 NS23 pep=-10.9%;Papain counter=-24.3%;nsP2pro conf qHTS=-15.1%;HCV NS3 counter=i
SMILES	nsP2pro inh	others
O=C(O/N=C1\c2ccccc2-c2nc3ccccc3nc21)c1ccco1	?	nsP2 cell sec=1.2%;CHIKV NSP2 FL=3.66µM*;Furin counter=-10.3%;nsP2 NS23 pep=?;Papain counter=2.59µM*;nsP2pro conf qHTS=3.18µM*;HCV NS3 counter=i
C=C1CCC2C(C)(COC3OC(COC(=O)CC(=O)O)C(O)C(O)C3O)CCCC2(C)C1CCC1=CCOC1=O (stereo not given)	13.3%[10 µM]
CCC[C@H](NC(=O)[C@@H]1[C@H]2CCC[C@H]2CN1C(=O)[C@@H](NC(=O)[C@@H](NC(=O)c1cnccn1)C1CCCCC1)C(C)(C)C)C(=O)C(=O)NC1CC1	3.94µM*!	nsP2 cell sec=172.5%;CHIKV NSP2 FL=11.6µM*;Furin counter=-4.4%;nsP2 NS23 pep=?;Papain counter=0.0259µM*;nsP2pro conf qHTS=3.57µM*;HCV NS3 counter=0.0517µM*
Cc1cc(NC(=O)c2ccco2)cc(-c2nc3ccccc3o2)c1O	-28.1%
CCOC(=O)C1=C(C)NC(C)=C(C(=O)OCC)C1c1ccccc1/C=C/C(=O)OC(C)(C)C	-20.9%
CNc1cc(C2CC(NS(=O)(=O)c3ccc(Cl)s3)C2)nc(N)n1 (stereo not given)	-9.6%
COc1cccc(-n2c(=O)[nH]c3cc(Cl)n(-c4ccc(-c5cccc(OC)c5O)cc4)c3c2=O)c1	-16.4%
CO/N=C(/C(=O)N[C@@H]1C(=O)N2C(C(=O)OCOC(=O)C(C)(C)C)=C(C)CS[C@H]12)c1csc(N)n1	-25.0%
NC(=O)[C@H](O[C@@H]1O[C@H](CO)[C@@H](O)[C@H](O)[C@H]1O)c1ccccc1	11.2%
O=C(NCC(=O)N1CCCC1)Nc1ccc2ccccc2c1	?	nsP2 cell sec=-3.3%;CHIKV NSP2 FL=?;Furin counter=-5.2%;nsP2 NS23 pep=-25.4%;Papain counter=-1.2%;nsP2pro conf qHTS=-14.5%;HCV NS3 counter=i
CN([C@H]1c2cc(OCCCC(F)(F)F)ccc2OC(C)(C)[C@@H]1O)S(C)(=O)=O	-10.8%
CC(=O)OC(CSC1CCC(=O)OC(C)CCC(=O)C1)C(=O)O (stereo not given)	?	nsP2 cell sec=5.8%[33.5 µM];CHIKV NSP2 FL=-5.4%[33.5 µM];Furin counter=-4.7%[33.5 µM];nsP2 NS23 pep=-10.8%[33.5 µM];Papain counter=-10.9%[33.5 µM];nsP2pro conf qHTS=?;HCV NS3 counter=?
CCCCCCCCCCCCCC(=O)O	-32.5%
COc1ccc(O[C@@H]2O[C@H](CO)[C@H](O)[C@H](O)[C@H]2O)cc1	5.0%
